# Measured values: PubChem BioAssay (NCATS)
# Records with an inconclusive call do not appear. A call without a number means that no potency is given here. Activity calls are given as the source filed them. Unless noted, calls come from the whole dose curve; as a rule, active = well fitted curve in the direction sought with a large enough effect; inconclusive = small, poorly fitted or top-dose-only effect, or another doubt; inactive = no such curve, though single readings can be large; an effect the other way counts as inactive or inconclusive.
# Columns and labels:
# [1] = molecular target: Calcium and integrin-binding protein 1 (Homo sapiens) (UniProt Q99828); test: Primary qHTS for Identification of Calcium Integrin Binding Protein 1 (CIB1) Competitor (AID 1508620);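 note: GST tagged CIB1 binding a fluorescein labelled alphaIIb integrin peptide tracer; top concentration of the series differs between compounds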
# In short: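 CIB1-GST (1 uM final) and compound incubated 15 min at room temperature before adding FITC-alphaIIb peptide tracer (100 nM final). Competition for binding read by fluorescence polarization (ex 480, em 540) after another 15 min at room temperature.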
# [2] = molecular target: Lysosomal acid glucosylceramidase (Homo sapiens) (UniProt P04062); test: Glucocerebrosidase-p2 (AID 348; in the data active = potency below about 10 µM; note: potency is the fitted concentration of half-maximal effect); conditions: purified GBA, blue fluorogenic substrate, 40 min
# In short: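 Compounds titrated from 0.6 nM upwards against 0.2 nM enzyme in pH 5.9 citric acid/KH2PO4, taurocholate, tween-20; blue fluorogenic substrate 80 uM, 40 min room temperature, stopped and read Ex 365/Em 440 for AC50.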
# [3] = AP1 Signaling Pathway (AID 357; active = well fitted curve in either direction with a large enough effect, not every such curve was filed as active)
# In short: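 ME-180 cells with beta-lactamase reporter under AP-1 response element, stimulated with EC50 EGF; compounds tested in titration series, 5 h at 37 °C. CCF4 substrate added 2.5 h at room temperature; 460/530 nm emission ratio gave %activity and AC50.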
# [4] = molecular target: Cytochrome P450 1A2 (Homo sapiens) (UniProt P05177); test: p450-cyp1a2 (AID 410; calls by dose curve)
# In short: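 Inhibition was calculated relative to 57 uM furafylline (full inhibition). The reaction used human CYP1A2 at 20nM with Luciferin-ME at its Km, 100uM, driven by an NADPH-regenerating system for 60 min at room temperature.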
# [5] = Stat Signaling Pathway (AID 446; active = well fitted curve in either direction with a large enough effect, not every such curve was filed as active;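 note: ME-180 cervical cancer cells given 40 pM IL-6 alongside compound; SIE-controlled beta-lactamase reporter measured as 460/530 nm FRET emission ratio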)
# In short: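 Reporter line: ME-180 cervical carcinoma, SIE-beta-lactamase. Treatment: compound with 40 pM IL-6, 5 hrs, 37 C, in low-serum OPTI-MEM with 10 mM HEPES pH 7.3. Detection: 460/530 nm fluorescence.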
# [6] = molecular target: Glucocorticoid receptor (Homo sapiens) (UniProt P04150); test: GR-EFC Redistribution (AID 451; calls by dose curve; note: potency is the fitted concentration of half-maximal effect); conditions: CHO-K1 GR-EFC translocation, beta-gal luminescence, 2 h
# In short: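 Translocation of GR-ED fusion to nuclear EA restores b-gal, read by luminescence after 1 h room-temperature detection. Engineered CHO-K1 biosensor cells, 1,000/well, exposed 2 h at 37 C to titrations up to 46 uM final.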
# [7] = molecular target: Mitogen-activated protein kinase 10 (Mus musculus) (UniProt Q61831); test: JNK3 AlphaScreen Assay (AID 530; active = well fitted curve in either direction with a large enough effect, not every such curve was filed as active;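 note: kinase came from lysate of stimulated human HepG2 cells; signal reports phosphorylation of biotinylated GST-cJun 1-79 at Ser73 with 10 µM ATP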)
# In short: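 Room-temperature AlphaScreen kinase assay; pre-activated HepG2 lysate as JNK3 source, biotin-GST-cJun(1-79) substrate, 10 uM ATP, compound 15 min preincubation.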
# [8] = molecular target: 3',5'-cyclic-AMP phosphodiesterase 4B (Homo sapiens) (UniProt Q07343); test: qHTS Assay for Inhibitors of PDE-IV (AID 607; active = well fitted activation curve with a large enough effect in the main read-out, with a control signal flat, not every such curve was filed as active)
# In short: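 Cell-based read-out of cAMP via a modified cyclic nucleotide-gated channel and membrane potential dye (535/590 nm) in HEK293 cells expressing PDE4 endogenously. Compounds tested up to 22.9 uM final; 100 uM RO 20-1724 reference.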
# [9] = molecular target: Cytochrome P450 3A4 (Homo sapiens) (UniProt P08684); test: qHTS Assay for Activators of Cytochrome P450 3A4 (AID 885); note: nearly all actives have a fitted effect of over 65% in size
# In short: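 Signal was normalized against complete inhibition by 57 uM ketoconazole. The reaction used 20nM CYP3A4 with 25uM Luciferin-PPXE, 10-min compound preincubation and a 60-min NADPH-supported step at RT.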
# [10] = qHTS Assay for Lipid Storage Modulators (AID 1519; calls by dose curve); conditions: Drosophila S3 cells, BODIPY lipid droplet/cell ratio, laser cytometry, cells loaded with oleic acid; for activity change, negative = inhibition: at 57.5 µM (top of the series)
# In short: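 Cells seeded at 5,000 per well were treated with compounds over a concentration series and loaded with oleic acid (400 uM, as added). Lipid droplet fluorescence (488 nm excitation, 500-530 nm channel) was read by laser-scanning cytometry and normalized to 20 uM Triacsin C.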
# [11] = Counterscreen qHTS for small molecule stabilizers of the endoplasmic reticulum resident proteome: GLuc-NoTag assay (AID 1508627);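 note: SH-SY5Y cells given compound then 100 nM thapsigargin to empty ER calcium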
# In short: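 Luminescence of Gaussia luciferase secreted into the medium (coelenterazine, 0.07x final, unlysed cells) was the read-out. Human SH-SY5Y neuroblastoma cells constitutively secreting untagged GLuc received compound for 19 h, then 100 nM thapsigargin for 4 h.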
# [12] = Confirmatory qHTS for small molecule stabilizers of the endoplasmic reticulum resident proteome: Secreted ER Calcium Modulated Protein (SERCaMP) assay (AID 1508628); note: nearly all actives have a fitted effect of over 40% in size; note: potency is the fitted concentration of half-maximal effect
# In short: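 We seeded SH-SY5Y-GLuc-SERCaMP cells, added compounds (three concentrations in the primary run, eleven up to 76.6 uM in confirmation), incubated 16 h, depleted ER calcium with thapsigargin, and read luciferase 4 h later.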
# [13] = Cell Viability qHTS for small molecule stabilizers of the endoplasmic reticulum resident proteome (AID 1508629); conditions: cell viability counter-screen, 100 nM thapsigargin for final 4 h;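 note: human SH-SY5Y neuroblastoma cells carrying the GLuc-SERCaMP reporter; compound exposure about 46 h in total before the viability read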
# [14] = NFAT Signaling Pathway (AID 444; active = well fitted curve in either direction with a large enough effect, not every such curve was filed as active;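 note: carbachol stimulus at about its EC50 of 1 µM final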); conditions: Jurkat NFAT-bla M1, carbachol, beta-lactamase ratio, 5 h; at 7.69 µM (top of the series)
# In short: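 Read-out: CCF4 FRET ratio (460 nm/530 nm) after 1 h RT dye loading, used for %activity and AC50 from titration series. Cells: Jurkat NFAT-β-lactamase/M1 line, treated with compound plus 1 uM carbachol for 5 h, 37 °C.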
# [15] = measured here: cell count channel max response
# [16] = measured here: lipid channel max response
# Sequence of Calcium and integrin-binding protein 1 (Homo sapiens) (Q99828 whole entry, looked up): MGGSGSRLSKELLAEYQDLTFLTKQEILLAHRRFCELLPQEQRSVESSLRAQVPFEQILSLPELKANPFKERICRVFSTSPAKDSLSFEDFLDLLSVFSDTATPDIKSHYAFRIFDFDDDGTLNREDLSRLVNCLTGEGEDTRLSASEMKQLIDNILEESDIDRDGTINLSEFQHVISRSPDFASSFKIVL
# Sequence of 3',5'-cyclic-AMP phosphodiesterase 4B (Homo sapiens) (Q07343 whole entry, looked up): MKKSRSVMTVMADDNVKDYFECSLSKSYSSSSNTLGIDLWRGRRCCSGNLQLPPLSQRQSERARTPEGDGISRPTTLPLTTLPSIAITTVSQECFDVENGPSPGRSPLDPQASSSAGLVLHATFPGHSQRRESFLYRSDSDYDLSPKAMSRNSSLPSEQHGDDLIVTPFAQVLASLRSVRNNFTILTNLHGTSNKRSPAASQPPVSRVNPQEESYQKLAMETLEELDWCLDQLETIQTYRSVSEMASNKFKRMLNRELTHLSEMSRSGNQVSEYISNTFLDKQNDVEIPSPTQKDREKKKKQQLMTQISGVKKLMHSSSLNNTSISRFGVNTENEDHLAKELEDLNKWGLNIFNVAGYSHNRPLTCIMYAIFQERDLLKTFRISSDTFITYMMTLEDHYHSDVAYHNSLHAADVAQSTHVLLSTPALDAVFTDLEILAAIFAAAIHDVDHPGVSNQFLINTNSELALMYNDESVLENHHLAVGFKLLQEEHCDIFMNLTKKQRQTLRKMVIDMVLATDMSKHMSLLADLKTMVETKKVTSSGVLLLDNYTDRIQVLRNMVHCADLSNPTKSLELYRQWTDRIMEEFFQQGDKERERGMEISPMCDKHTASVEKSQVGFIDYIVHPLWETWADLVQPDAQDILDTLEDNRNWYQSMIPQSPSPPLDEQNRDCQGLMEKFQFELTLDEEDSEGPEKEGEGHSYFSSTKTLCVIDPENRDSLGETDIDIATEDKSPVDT
# Sequence of Cytochrome P450 1A2 (Homo sapiens) (P05177 whole entry, looked up): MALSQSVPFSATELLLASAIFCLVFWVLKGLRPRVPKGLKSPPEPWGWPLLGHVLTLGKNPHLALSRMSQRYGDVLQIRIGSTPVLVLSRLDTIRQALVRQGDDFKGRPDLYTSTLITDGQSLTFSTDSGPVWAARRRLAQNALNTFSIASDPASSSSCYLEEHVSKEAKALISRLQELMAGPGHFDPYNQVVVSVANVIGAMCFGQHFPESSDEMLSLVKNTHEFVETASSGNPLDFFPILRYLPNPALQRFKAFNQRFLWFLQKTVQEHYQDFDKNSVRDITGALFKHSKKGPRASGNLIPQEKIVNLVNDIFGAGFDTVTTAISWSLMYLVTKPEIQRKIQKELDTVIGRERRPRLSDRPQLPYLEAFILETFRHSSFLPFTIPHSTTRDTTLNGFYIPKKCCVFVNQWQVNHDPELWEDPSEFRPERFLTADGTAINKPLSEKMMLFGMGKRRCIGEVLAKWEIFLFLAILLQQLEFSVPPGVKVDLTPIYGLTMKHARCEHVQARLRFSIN
# Sequence of Cytochrome P450 3A4 (Homo sapiens) (P08684 whole entry, looked up): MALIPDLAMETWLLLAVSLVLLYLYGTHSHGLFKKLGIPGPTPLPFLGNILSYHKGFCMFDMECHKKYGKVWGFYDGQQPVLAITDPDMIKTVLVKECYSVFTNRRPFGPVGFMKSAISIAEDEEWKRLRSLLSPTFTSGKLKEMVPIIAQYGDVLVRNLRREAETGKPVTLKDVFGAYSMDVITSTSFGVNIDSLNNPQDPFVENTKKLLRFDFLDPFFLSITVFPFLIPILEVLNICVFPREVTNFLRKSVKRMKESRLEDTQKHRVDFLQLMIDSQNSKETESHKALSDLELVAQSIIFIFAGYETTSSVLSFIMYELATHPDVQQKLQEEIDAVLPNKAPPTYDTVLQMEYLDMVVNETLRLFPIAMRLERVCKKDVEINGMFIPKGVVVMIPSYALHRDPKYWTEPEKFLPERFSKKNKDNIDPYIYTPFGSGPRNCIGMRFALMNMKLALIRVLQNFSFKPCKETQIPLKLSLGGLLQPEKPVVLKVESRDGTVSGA
# Sequence of Glucocorticoid receptor (Homo sapiens) (P04150 whole entry, looked up, the tested form may be a part): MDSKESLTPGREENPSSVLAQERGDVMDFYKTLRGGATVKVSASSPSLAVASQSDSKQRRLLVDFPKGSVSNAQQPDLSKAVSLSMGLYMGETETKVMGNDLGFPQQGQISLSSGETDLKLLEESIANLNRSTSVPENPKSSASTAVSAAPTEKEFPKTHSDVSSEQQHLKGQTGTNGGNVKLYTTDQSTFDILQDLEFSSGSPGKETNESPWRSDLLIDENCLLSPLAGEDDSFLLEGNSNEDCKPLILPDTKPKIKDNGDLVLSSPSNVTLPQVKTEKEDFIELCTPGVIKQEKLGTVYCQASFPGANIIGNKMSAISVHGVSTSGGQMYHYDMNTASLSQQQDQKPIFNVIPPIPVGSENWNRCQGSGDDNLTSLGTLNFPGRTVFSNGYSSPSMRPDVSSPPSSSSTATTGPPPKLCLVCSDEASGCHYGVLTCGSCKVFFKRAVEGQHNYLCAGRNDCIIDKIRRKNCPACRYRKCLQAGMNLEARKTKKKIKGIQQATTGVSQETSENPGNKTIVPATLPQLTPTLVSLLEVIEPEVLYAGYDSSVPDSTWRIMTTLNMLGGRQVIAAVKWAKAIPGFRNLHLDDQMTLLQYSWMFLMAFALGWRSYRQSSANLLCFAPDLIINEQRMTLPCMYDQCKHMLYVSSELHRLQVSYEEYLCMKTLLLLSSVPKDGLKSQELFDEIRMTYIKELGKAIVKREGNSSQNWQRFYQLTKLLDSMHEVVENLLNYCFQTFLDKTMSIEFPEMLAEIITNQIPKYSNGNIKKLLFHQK
# Sequence of Lysosomal acid glucosylceramidase (Homo sapiens) (P04062 whole entry, looked up): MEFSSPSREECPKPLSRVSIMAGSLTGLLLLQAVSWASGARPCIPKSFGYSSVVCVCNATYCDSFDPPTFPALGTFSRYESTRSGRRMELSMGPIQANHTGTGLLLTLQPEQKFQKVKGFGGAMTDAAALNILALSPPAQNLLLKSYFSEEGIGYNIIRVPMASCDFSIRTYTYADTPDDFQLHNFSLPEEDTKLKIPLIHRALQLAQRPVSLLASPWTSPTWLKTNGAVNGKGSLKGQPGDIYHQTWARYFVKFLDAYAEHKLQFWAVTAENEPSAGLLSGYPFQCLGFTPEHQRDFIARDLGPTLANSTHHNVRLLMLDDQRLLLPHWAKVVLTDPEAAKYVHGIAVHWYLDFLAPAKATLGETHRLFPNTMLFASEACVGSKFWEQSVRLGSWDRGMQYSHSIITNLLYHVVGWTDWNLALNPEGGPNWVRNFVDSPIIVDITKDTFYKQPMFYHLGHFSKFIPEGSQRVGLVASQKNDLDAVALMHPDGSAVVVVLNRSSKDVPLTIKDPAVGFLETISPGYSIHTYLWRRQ
smiles,measurement,setting,value
COC(=O)c1nc(-c2cccc3ccccc23)oc1OC,outcome,[1],inactive
CCOc1ccc(CCNC(=O)c2cc3sccc3n2Cc2ccc(F)cc2F)cc1OCC,outcome,[1],inactive
c1cnc(N2CCC3(CCNCC3)CC2)nc1,Potency,[2],> 11.4 µM (inactive)
same,outcome,[3],inactive
same,Potency,[4],inactive
same,outcome,[5],inactive
same,Potency,[6],> 46 µM (inactive)
same,outcome,[7],inactive
same,Potency,[8],inactive
same,Potency,[9],inactive
same,"activity change, negative = inhibition",[10],5.39% (inactive)
same,max response,[10]; [15],13.8%
same,max response,[10]; [16],23.4%
same,outcome,[11],inactive
same,Potency,[12],inactive
same,max response,[13],1.49% (inactive)
CCOc1ccc(CCNC(=O)c2cc3ccncc3n2Cc2cccc(C)n2)cc1OCC,outcome,[1],inactive
CCOc1ccc(CCNC(=O)c2cc3cnccc3n2Cc2cccc(C)c2)cc1OCC,outcome,[1],inactive
O=C(O)c1ccc(O)c2ncc(N3CCCNCC3)cc12,outcome,[1],inactive
COc1cccc(CNc2ccc(S(=O)(=O)Nc3ccc4ccccc4c3)cc2)c1O,outcome,[1],inactive
O=C(O)[C@@H]1CSC(c2cccnc2)N1 (stereo partly drawn),outcome,[11],inactive
same,Potency,[12],inactive
same,max response,[13],25.6% (inactive)
S=P(c1ccccc1)(c1ccccc1)c1cnc2ccccn12,outcome,[1],inactive
CCOc1ccc(CCNC(=O)c2cc3cccnc3n2Cc2cccc(C)c2)cc1OCC,outcome,[1],inactive
CC(C)C1C(=O)N2CCC[C@H]2[C@]2(O)O[C@](NC(=O)[C@@H]3C=C4c5cccc6[nH]cc(c56)C[C@H]4N(C)C3)(C(C)C)C(=O)N12 (stereo partly drawn),outcome,[11],inactive
same,Potency,[12],31.6 µM (active)
CCOc1ccc(CCNC(=O)c2cc3ncccc3n2Cc2cccc(C)n2)cc1OCC,outcome,[1],inactive
Cc1ccc2nc(NC3=NC(c4[nH]ncc4Cl)C4=C(CCCC4=O)N3)oc2c1 (stereo not drawn),outcome,[1],inactive
Cc1ccccc1C(=O)N1CCc2cc(N3CCC(NC(=O)Cc4ccccc4)C3)ccc21 (stereo not drawn),outcome,[1],inactive
c1cc(CN2CCCC3(CCNCC3)C2)ccn1,outcome,[3],inactive
same,Potency,[4],inactive
same,"activity change, negative = inhibition",[14],-14.6% (inactive)
same,outcome,[5],inactive
same,Potency,[6],> 46 µM (inactive)
same,outcome,[7],inactive
same,Potency,[8],inactive
same,Potency,[9],inactive
same,"activity change, negative = inhibition",[10],4.72% (inactive)
same,max response,[10]; [15],11%
same,max response,[10]; [16],17.7%
same,outcome,[11],inactive
same,max response,[13],27.2% (inactive)
